This passage reports activation and Potency results from PubChem BioAssay (NCATS).

The structures appear in SMILES notation. “And” between values parts separate entries of the source, which are not always exact repeats. Equal entries are not always repeated. Results filed as inconclusive are left out. The source made the active and inactive calls. The call rests on the fitted dose curve; in most records, active means well fitted activation curve with a large enough effect; inconclusive means small, poorly fitted or top-dose-only effect; inactive means no such curve, though single readings can be large or run the other way.
Potency means the concentration at half of the fitted maximal effect.

Cellular tumor antigen p53 (Homo sapiens), sequence (P04637 whole entry, looked up): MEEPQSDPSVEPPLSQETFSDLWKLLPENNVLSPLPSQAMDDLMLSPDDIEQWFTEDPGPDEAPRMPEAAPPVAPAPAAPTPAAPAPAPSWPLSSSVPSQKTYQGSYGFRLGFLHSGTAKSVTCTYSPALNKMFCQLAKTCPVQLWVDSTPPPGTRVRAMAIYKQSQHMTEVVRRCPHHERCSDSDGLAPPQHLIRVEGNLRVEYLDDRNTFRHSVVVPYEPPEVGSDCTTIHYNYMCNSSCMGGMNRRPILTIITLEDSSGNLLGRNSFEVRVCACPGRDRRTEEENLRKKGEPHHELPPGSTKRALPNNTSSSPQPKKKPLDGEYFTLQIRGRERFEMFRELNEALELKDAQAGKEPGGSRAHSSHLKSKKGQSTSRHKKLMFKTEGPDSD

In this assay the target is Cellular tumor antigen p53 (Homo sapiens) (UniProt P04637). Kind of assay: Primary qHTS for small molecule compounds that upregulate eGFP-tagged delta133p53alpha (in N-terminal) cells. (AID 2060322). Further: nearly all actives have a fitted effect of over 75% in size.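 On activation: series mostly up to about 56 µM; 0% = DMSO vehicle and 100% = reference activator.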 The conditions noted are these: NCI-H358 eGFP-delta133p53alpha fluorescence, 24 h; activation: active compounds read high. The gist of the method:
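NCI-H358 cells pre-induced 24 h with 10 ng/ml doxycycline to express N-terminal eGFP-delta133p53alpha, then dosed 24 h at 37C without doxycycline; fixed, Hoechst-stained, GFP intensity by laser scanning cytometry, normalized to DMSO (0%) and 57.5 uM 5-azacytidine (100%).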
As for `CCN[C@@H](C)Cc1ccccc1`, the activation is -10.7% (inactive).

For the compound `C[CH2][Hg][S]c1ccccc1C(=O)O`, the Potency was 3.89 µM (active).

For the compound `C1=C2CCCN[C@H]2[C@@H]2C[C@H]1[C@@H]1CCCCN1C2`, the activation was 1.08% (inactive). Same read-out and setting: for `CC(O)=C(C#N)C(=O)Nc1cc(Br)ccc1Br` the value was 1.6% (inactive); for `NC(N)=NOCC[C@H](N)C(=O)O`, -12% (inactive). Take `C=C1C[C@H]2[C@H]3CCC(=O)[C@@]3(C)CC[C@@H]2[C@@]2(C)C=CC(=O)C=C12`: the activation was 3.97% (inactive).

`Cc1cccc(Cc2cnc[nH]2)c1C`: the activation was -0.837% (inactive). Still for that read-out and setting: for `c1cc2c(cc1[C@H]1OC[C@H]3[C@H]1CO[C@H]3c1ccc3c(c1)OCO3)OCO2` the value was 13.9% (inactive). Consider `N#C[C@H](O[C@@H]1O[C@H](CO[C@@H]2O[C@H](CO)[C@H](O)[C@H](O)[C@H]2O)[C@H](O)[C@H](O)[C@H]1O)c1ccccc1`, for which the activation was 6.64% (inactive). As for `CNC(C)(C)Cc1ccccc1`, the activation is -3.35% (inactive). With `CCS(=O)(=O)C(C)(C)S(=O)(=O)CC`, the activation is -5.86% (inactive).

Turning to `O=C(Nc1ccc(Br)cc1)c1cc(Br)cc(Br)c1O`, the activation was 29.9% (inactive). Turning to `COc1cc(CC(C)N)cc(OC)c1OC` (centres undefined), the activation was -10.7% (inactive). Take `CCCCCCCCCCCC[N+](C)(C)CCOc1ccccc1`: the Potency is 21.9 µM (active). Consider `CC(CC(C#N)(c1ccccc1)c1ccccc1)N(C)C` (centres undefined), for which the activation was 24.3% (inactive). `CCCN(CCC)CCc1c[nH]c2ccccc12`: the activation was 22% (inactive). Still for that read-out and setting: for `COC(=O)C(Cl)C(=O)OC` the value was -13.4% (inactive); for `CC=C(C)C(=O)O[C@H]1C(C)=C2[C@@H]3OC(=O)[C@@](C)(O)[C@@]3(O)[C@@H](OC(=O)CCC)C[C@](C)(OC(C)=O)[C@@H]2[C@@H]1OC(=O)CCCCCCC`, -0.0676% (inactive); for `NCc1cccnc1`, 6.21% (inactive). Regarding `Clc1ccc(COC(Cn2ccnc2)c2ccc(Cl)cc2Cl)cc1` (centres undefined), the activation is 24.3% (inactive) and 15.7% (inactive). For the compound `CC(C)(O)C=CC(=O)[C@](C)(O)[C@H]1[C@H](O)C[C@]2(C)[C@@H]3CC=C4[C@@H](C=C(O)C(=O)C4(C)C)[C@]3(C)C(=O)C[C@@]12C`, the Potency was 34.3 µM (active). With `CC(C)NCC(O)c1ccc(N)c(C#N)c1` (centres undefined), the activation is 1.69% (inactive). For `CC#C[C@]1(O)CC[C@H]2[C@@H]3C[C@H](C)C4=CC(=O)CC[C@]4(C)[C@H]3CC[C@@]21C`, the activation is -4.18% (inactive). For `CC(C)=CC1C(C(=O)OCN2C(=O)C3=C(CCCC3)C2=O)C1(C)C` (centres undefined), the activation was 17.6% (inactive). Take `Clc1ccc(N2CC3CCC(C2)N3)nn1`: the activation is -9.56% (inactive). `CCO/N=C(\CC)C1=C(O)CC(c2c(C)cc(C)cc2C)CC1=O` (centres undefined): the activation is 16.7% (inactive). Turning to `CC(=O)OC1(c2ccccc2)CCN(CCc2ccccc2)CC1`, the activation was -10.7% (inactive).

In the case of `c1ccc(CN2CCNCC2)cc1`, the activation was 15.3% (inactive). As to `COc1cc(CC#N)cc(OC)c1OC`, the activation was 2.82% (inactive). As for `O=C(O)c1ccnc2cc(C(OCCN3CCC(F)(F)CC3)c3ccccc3Cl)[nH]c12` (centres undefined), the activation is -26.8% (inactive).

On to `ClCc1cccc(Cl)c1`, for which the activation is 5.02% (inactive).

`CCN(CC)CCOC(=O)C(C)(c1ccccc1)c1ccccc1`: the activation was -8.47% (inactive).

Regarding `CC1NCCOC1c1ccccc1` (centres undefined), the activation is 9.6% (inactive).

Consider `Cc1ccc(Cl)c(O)c1`, for which the activation was 5.08% (inactive). Consider `Nc1ccc(Cl)cc1N`, for which the Potency was 22.4 µM (active). With `Clc1ccc(C(c2ccc(Cl)cc2)C(Cl)(Cl)Cl)cc1`, the activation was -11.9% (inactive). On to `c1cc2ccc3cccc4ccc(c1)c2c34`, for which the activation was 0% (inactive). As to `C[C@@H]1CC[C@H]2[C@@H](C)C(=O)O[C@@H]3O[C@@]4(C)CC[C@H]1[C@]32OO4`, the activation is 5.37% (inactive). The same measure, in the same setting: for `Cc1ccc2c(c1)C1CN(C)CCC1N2` (centres undefined) the value was 0.837% (inactive).
